{"source": "PubChem BioAssay (NCATS)", "note": "Results filed as inconclusive are left out. A number with no mark means an inactive call. Calls come from the whole dose curve; as a rule, active = well fitted inhibition curve with a large enough effect; inconclusive = small, poorly fitted or top-dose-only effect; inactive = flat fitted curve, though single readings scatter. % is set by controls: 0 for no effect and ±100 for the full control effect."}
{"target": "Calcium and integrin-binding protein 1 (Homo sapiens) (UniProt Q99828)", "sequence (Q99828 whole entry, looked up)": "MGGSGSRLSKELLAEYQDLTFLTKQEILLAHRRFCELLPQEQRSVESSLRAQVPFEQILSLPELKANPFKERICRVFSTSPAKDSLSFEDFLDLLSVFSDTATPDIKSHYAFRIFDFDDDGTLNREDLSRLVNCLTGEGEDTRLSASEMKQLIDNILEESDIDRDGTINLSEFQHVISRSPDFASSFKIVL", "assay": "Primary qHTS for Identification of Calcium Integrin Binding Protein 1 (CIB1) Competitor (AID 1508620);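 note: GST tagged CIB1 binding a fluorescein labelled alphaIIb integrin peptide tracer; top concentration of the series differs between compounds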", "conditions": "CIB1-GST / FITC-alphaIIb peptide fluorescence polarization; series mostly up to 57.7 µM; activity change, negative = inhibition: at the top concentration", "procedure,_shortened": "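Fluorescence polarization competition: CIB1-GST (1 uM final) preincubated with compound 15 min at room temperature, then FITC-labeled alphaIIb peptide (100 nM final) added for another 15 min. Polarization read at Ex 480/Em 540.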", "units": {"activity change, negative = inhibition": "%"}}
{"smiles": "O=C(O)C(=O)Nc1cccc(C2=NN=N[N]2)c1", "activity change, negative = inhibition": -0.323}
{"smiles": "N#CC(=C(N)Sc1ccc(N)cc1)c1ccccc1C(F)(F)F", "activity change, negative = inhibition": -0.736}
{"smiles": "C=CC[C@@H]1C=C(C)C[C@H](C)C[C@H](OC)[C@H]2O[C@@](O)(C(=O)C(=O)N3CCCC[C@H]3C(=O)O[C@H](C(C)=C[C@@H]3CC[C@H](O)[C@H](OC)C3)[C@@H](C)[C@@H](O)CC1=O)[C@@H](C)C[C@@H]2OC", "activity change, negative = inhibition": 1.15}
{"smiles": "CON=C(C(=O)N[C@@H]1C(=O)N2C(C(=O)O)=C(CSC(=O)c3ccco3)CS[C@H]12)c1csc(N)n1", "activity change, negative = inhibition": -6.84}
{"smiles": "O=C(O)C[C@H](O)C[C@H](O)C=Cc1c(C2CC2)nc2ccccc2c1-c1ccc(F)cc1", "activity change, negative = inhibition": -3.22}
{"smiles": "CCc1cnn2c(NCc3ccc[n+]([O-])c3)cc(N3CCCC[C@@H]3CCO)nc12", "activity change, negative = inhibition": 1.98}
{"smiles": "COC1=C(OC)C(=O)C(CC=C(C)CCC=C(C)CCC=C(C)CCC=C(C)CCC=C(C)CCC=C(C)CCC=C(C)CCC=C(C)CCC=C(C)CCC=C(C)C)=C(C)C1=O", "activity change, negative = inhibition": 6.68}
{"smiles": "CC(=O)N[C@@H]1[C@H](O[C@@H]2c3ccc(c(Cl)c3)Oc3cc4cc(c3O[C@H]3O[C@H](CO)[C@@H](O)[C@H](O)[C@H]3NC(=O)CCCCCCCC(C)C)Oc3ccc(cc3Cl)C[C@H]3NC(=O)[C@H](N)c5ccc(O)c(c5)Oc5cc(O)cc(c5)[C@H](NC3=O)C(=O)N[C@H]4C(=O)N[C@H]3C(=O)N[C@@H]2C(=O)N[C@@H](C(=O)O)c2cc(O)cc(O[C@H]4O[C@H](CO)[C@@H](O)[C@H](O)[C@H]4O)c2-c2cc3ccc2O)O[C@H](CO)[C@@H](O)[C@@H]1O", "activity change, negative = inhibition": 2.8}
